TIM10 inh: growth inhibitors of isogenic TIM10 control yeast, primary screen, counter-screen for tim10-1 yeast inhibitor project, luminescence, uHTS; S. cerevisiae TIM10 strain growth, BacTiter-Glo luminescence, 24 h; inhibition, % at 10 µM; 1.4% of 330,000 active;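 active = inhibition of 40% or more at the single tested concentration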;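 note: wild-type TIM10 isogenic control strain grown at permissive 25 °C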
tim10-1 inh: growth inhibitors of tim10-1 mutant yeast, primary screen, luminescence, uHTS | S. cerevisiae tim10-1 ts strain growth, BacTiter-Glo, 24 h | inhibition, % at 20 µM | 2.2% of 330,000 active | AID 463190, 2010;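 active = inhibition of at least 40%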;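 note: mutant grown at 25 °C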
tim23-1 inh: growth inhibitors of tim23-1 mutant yeast, primary screen, luminescence, uHTS; S. cerevisiae tim23-1 growth, BacTiter-Glo luminescence, 24 h; inhibition, % at 20 µM; 1.3% of 330,000 active;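 active = growth inhibition of the mutant yeast at or above 50%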;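 note: temperature-sensitive mutant grown at 25 °C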
NALP1 inh: NALP1 inflammasome inhibitors in reconstituted yeast, colorimetric, S. cerevisiae, triplicate retest; S. cerevisiae NALP1/ASC/caspase-1 growth, X-gal OD620, 72 h; inhibition, % at 10 µM; 0.61% of 280,000 active; in the data active = inhibition mostly above about 24%, no sharp cut-off; inactive = mostly below about 32%
NALP3 yeast inh: NALP3 inflammasome inhibitors in reconstituted yeast, primary screen, luminescence, uHTS; Yeast reconstituted NLRP3/ASC/caspase-1, beta-gal luminescence, 24 h; inhibition, % at 10 µM; 0.39% of 330,000 active;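 active = inhibition of 50% or more; inactive = inhibition below 50%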
TIM10 conf: growth inhibitors of wild-type TIM10 yeast, confirmation, counter-screen for tim10-1 synthetic lethality project, single concentration, luminescence, S. cerevisiae. shares compounds with TIM10 inh. S. cerevisiae tim10 strain growth, BacTiter-Glo luminescence, 24 h. inhibition, % at 10 µM. 63% of 4,600 active. AID 463215, 2010;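 active = inhibition of yeast growth at or above a set limit in either of two replicates at 10 µM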; note: this counterscreen used the strain with wild-type TIM10
tim23-1 conf: tim23-1 mutant yeast growth inhibitors, confirmation, luminescence, single concentration; S. cerevisiae tim23-1 growth, BacTiter-Glo luminescence, 24 h; AID 463218, 2010; shares compounds with tim23-1 inh; 83% of 4,400 active; inhibition, % at 20 µM;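 active = inhibition above about 39% in either of two replicate wells at 20 µM, limit read from the data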;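 note: temperature-sensitive tim23-1 mutant grown at 25 °C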
Large screens that a line does not name were inactive (follow-up assays come after a bar, where shown). A selection: hits, their analogues and other compounds. The true share with any hit is near 4.1%.

O=C(NC(=S)Nc1ccc(O)cc1)C1CCCC1	TIM10 inh 43.6, tim23-1 inh 54.5 (no result: NALP1 inh) | TIM10 conf 33.3 | tim23-1 conf 54.5
COc1ccccc1CNC(=O)CCCn1nc(C)c2c(C)n(-c3ccccc3)nc2c1=O	none
O=C(N/N=C/C(Br)=C\c1ccccc1)c1cccs1	TIM10 inh 44.0, tim23-1 inh 70.9 | TIM10 conf 39.8 | tim23-1 conf 69.3
CC(=O)CCSc1nnc(-c2cccc(S(=O)(=O)N3CCOCC3)c2)o1	none (no result: NALP1 inh)
COc1cc(C(=O)NNC(=O)c2nn(C)c(=O)c3ccccc23)cc(OC)c1OC	none (no result: NALP1 inh)
C=CCNC(=O)CSc1nc2ccccc2c(=O)n1CCc1ccc(OC)c(OC)c1	none
Nc1nc(-c2ccc3c(c2)OCCO3)c(CC(=O)O)s1	none
CCOC(=O)c1c(-c2ccccc2)oc2ccc(OCC(O)CNCCN(C)C)cc12 (stereo unspecified)	none
O=C(Nc1ccc(N2CCN(c3ncccc3C(F)(F)F)CC2)nc1)c1cccs1	TIM10 inh 44.5, tim23-1 inh 67.1 | TIM10 conf 53.0 | tim23-1 conf 81.9
CC(=O)Nc1sc2c(c1C(c1ccc(Cl)cc1)N1CCOCC1)CCCC2 (stereo unspecified)	TIM10 inh 41.2, tim23-1 inh 50.5 | TIM10 conf inactive | tim23-1 conf 55.1
CCOC(=O)C1CCN(S(=O)(=O)c2ccc3c(c2)CCN3C(=O)C2CCC2)CC1	TIM10 inh 61.9, tim23-1 inh 50.7 | TIM10 conf inactive | tim23-1 conf 66.3
CCCCC1=CC2=C(c3ccco3)C(=O)C(C)(OC(=O)c3ccc(OC)cc3)C(=O)C2=CN1c1ccccc1 (stereo unspecified)	none (no result: NALP1 inh)
Cc1ccc(-n2c(C)cc3c2CC(C)(C)CC3=O)cc1C	none
CCOC(=O)c1sc(NC(=O)c2sccc2C)cc1C	TIM10 inh 74, tim23-1 inh 50 | TIM10 conf 62 | tim23-1 conf 71
COC(=O)c1ccc(NC(=O)Cc2ccccc2)cc1	none
CC1=CC(C)(C)NC(=S)N1C(C)c1ccccc1 (stereo unspecified)	TIM10 inh 46, tim23-1 inh 62 | TIM10 conf inactive | tim23-1 conf inactive
C=CCC1(C#N)C(SC)=NC2=C(C(=O)CC(C)(C)C2)C1c1ccc(Br)cc1 (stereo unspecified)	TIM10 inh 44.2, tim23-1 inh 55.0 | TIM10 conf 32.0 | tim23-1 conf 43.4
COCc1cc(=O)[nH]c(SCCS(=O)(=O)c2ccc(Cl)cc2Cl)n1	TIM10 inh 44, tim23-1 inh 58 | TIM10 conf 35 | tim23-1 conf inactive
Clc1cccc(Nc2ncnc3ccc(Br)cc23)c1	TIM10 inh 48, tim23-1 inh 54 | TIM10 conf 44 | tim23-1 conf 50
OCCN1CCN(CC(O)COc2ccc(C34CC5CC(CC(C5)C3)C4)cc2)CC1 (stereo unspecified)	none
CCOC(=O)c1cc(-c2ccncc2)nc2c1c(C)nn2C	TIM10 inh 45, tim23-1 inh 53 | TIM10 conf 41 | tim23-1 conf 51
O=C(N/N=C/c1ccccc1O)c1cccc2ccccc12	TIM10 inh 40.7, tim23-1 inh 66.5 | TIM10 conf inactive | tim23-1 conf inactive
O=C(N/N=C/C(Cl)=C/c1ccccc1)c1ccc2c(c1)OCO2	none (no result: NALP1 inh)
O=C(Cc1csc(Nc2nc(=S)[nH]c3ccccc23)n1)NCc1ccccc1Cl	none
N/C(Cc1cccc2ccccc12)=N\OC(=O)COc1ccccc1	none
COc1ccc(-n2c(NN)nc3sc4c(c3c2=O)CCCC4)cc1	TIM10 inh 49, tim23-1 inh 70 | TIM10 conf inactive | tim23-1 conf 62
CCC(O)(CC)C(=O)N/N=C/c1cc(Br)cc(Br)c1O	TIM10 inh 58, tim23-1 inh 67 | TIM10 conf 49 | tim23-1 conf 73
CC(NC(=O)c1ccco1)c1cccc2ccccc12 (stereo unspecified)	none
O=C(Nc1cccc(-c2csc(Nc3ccccc3)n2)c1)c1ccccc1	TIM10 inh 48, tim23-1 inh 54 (no result: NALP1 inh) | TIM10 conf 44 | tim23-1 conf 46
COC(=O)c1ccc2nc(NC(=O)C3CCCCC3)sc2c1	none
